CHO-K1 Ca antag – nonselective inhibitor or artifact in parental CHO-K1 cells; 360,000 tested, 0.6% active; ATP-induced calcium, Fluo-8 fluorescence; inhibition, % at 3 µM;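 active means inhibition above a per-plate cutoff, the plate's mean sample inhibition plus 3 SD, cut at about 24% in these data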
CHRM1 antagonist – antagonists of human M1 muscarinic receptor; P11229; CHO-K1 hM1, Fluo-8 calcium fluorescence, ACh EC80 antagonist; inhibition, % at 3 µM; 360,000 tested, 1.3% active; AID 588852;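 active means percent inhibition above its own plate's cutoff, namely the mean of that plate's compound wells plus 3 SD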;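 further: peak over basal fluorescence ratio during 140 s after agonist addition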
Target sequence (P11229 whole entry, looked up): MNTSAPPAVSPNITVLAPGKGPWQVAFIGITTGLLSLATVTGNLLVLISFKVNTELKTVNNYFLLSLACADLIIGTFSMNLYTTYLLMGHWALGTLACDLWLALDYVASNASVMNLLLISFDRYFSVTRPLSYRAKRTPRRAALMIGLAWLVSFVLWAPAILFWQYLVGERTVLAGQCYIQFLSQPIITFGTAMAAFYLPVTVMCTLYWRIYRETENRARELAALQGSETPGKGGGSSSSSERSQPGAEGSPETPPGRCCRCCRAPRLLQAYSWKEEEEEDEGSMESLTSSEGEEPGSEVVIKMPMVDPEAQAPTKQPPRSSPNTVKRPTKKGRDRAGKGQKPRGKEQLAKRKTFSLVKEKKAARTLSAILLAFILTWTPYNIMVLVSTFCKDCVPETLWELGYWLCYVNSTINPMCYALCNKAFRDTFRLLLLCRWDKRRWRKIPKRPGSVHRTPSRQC
M1 PAM – positive allosteric modulators of human M1 muscarinic receptor | CHO-K1 hM1, Fluo-8 calcium fluorescence, ACh EC20; 0% = ACh EC20, 100% = maximal ACh | 360,000 tested, 0.088% active | P11229 | activation, % at 3 µM; in the data active means activation above about 19%, passing the limit was not always enough
CHRM1 agonist – human M1 muscarinic receptor agonism; activation, % at 3 µM; 360,000 tested, 0.33% active; CHO-K1 hM1, Fluo-8 calcium fluorescence, agonist mode; 0% DMSO, 100% acetylcholine EC100; P11229;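 active means activation above the run's mean compound activation plus 3 SD, cut at about 16% in these data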;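 further: peak over basal fluorescence ratio within a 140 s kinetic read after compound addition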
CHO-K1 Ca ag – counter-screen for M1 agonists: effect in parental CHO-K1 cells. Fluo-8 calcium fluorescence; scaled to maximal ATP response, vehicle zero. activation, % at 3 µM. 360,000 tested, 0.48% active; in the data active means activation above about 15%;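 further: untransfected CHO-K1 host cells lacking M1 receptor as counterscreen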
CHO-K1 Ca PAM – counter-screen for M1 PAMs: effect in parental CHO-K1 cells | ATP EC20, Fluo-8 calcium fluorescence; 0% at ATP EC20, 100% at ATP max | activation, % at 3 µM | 360,000 tested, 0.02% active | AID 602247;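 active means activation above the run cutoff, the mean activation of all test compounds plus 3 SD, cut at about 40% in these data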;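 further: peak over basal fluorescence ratio in a 140 s read after ATP addition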
Of the large screens only hits and unclear results are named; the others gave an inactive call. Shown are actives, neighbours in structure and some others; about 2.3% of the full set was active somewhere.

CN1[C@@H]2CCC[C@H]1CC(=O)C2	none
O=C1NCN(c2ccccc2)C12CCNCC2	none
O=P(Nc1ccccc1)(Nc1ccccc1)Oc1cccc(Cl)c1	CHO-K1 Ca ag 41
COc1ccc(C2=CC(c3ccc4c(c3)OCO4)c3c(c4ccccc4oc3=O)O2)cc1OC (stereo not given)	none
O=C(CN1CCCCC1)c1ccc(F)cc1	none
Oc1ccc(Cl)cc1	none
C[n+]1c(-c2ccccc2)cc(CCCCc2cc(-c3ccccc3)[n+](C)c(-c3ccccc3)c2)cc1-c1ccccc1	CHRM1 antagonist 55
COc1ccc(CN2Cc3cc(N4CCCCC4)ccc3-n3nncc3C2)cc1	none
COc1ccc(CC2=NCCc3cc(OC)c(OC)cc32)cc1OC	none
CN1CC(C(=O)c2cccc(C(F)(F)F)c2)C(c2ccc(Cl)cc2)C1 (stereo not given)	none
COC(=O)C1=C(c2cc3ccccc3o2)C[C@@H]2CC[C@H]1N2C(=O)NCCNC(C)=O	CHRM1 antagonist 33
CCC(CO)(C(=O)OC1CC2CCC(C1)N2C)c1ccccc1 (stereo not given)	CHRM1 antagonist 101
CCOC(=O)c1cccc(C2=C(CNC(=O)c3nccs3)[C@H]3CC[C@@H](C2)N3Cc2ccccc2)c1	none
O=C(NCC1=C(c2cccc3ccccc23)C[C@@H]2CC[C@H]1N2Cc1ccco1)c1ccc([N+](=O)[O-])cc1	none
CCOC(=O)[C@]12Cc3cc(C)ccc3[C@H]1N(C1CCCCC1)C(=O)c1ccccc12	none (no result: CHRM1 antagonist, M1 PAM, CHRM1 agonist)
Cn1c(=O)n(CC(=O)N2CCC3(CC2)OCCO3)c(=O)c2ccccc21	M1 PAM 25
O=C(NCCN1CCC2(CC1)C(=O)NCN2c1cccc(F)c1)c1ccc2ccccc2c1	CHO-K1 Ca antag 93, CHO-K1 Ca ag 41 (no result: CHRM1 antagonist, M1 PAM, CHRM1 agonist)
CCOC(=O)[C@]12Cc3c(cc(OC)c(OC)c3OC)[C@H]1N(C1CCCCC1)C(=O)c1ccccc12	none (no result: CHRM1 antagonist, M1 PAM, CHRM1 agonist)
O=P(Nc1ccccc1)(Nc1ccccc1)Oc1ccccc1	none
Cc1ccc(-c2cc(-c3ccccc3)cc(-c3ccccc3)[n+]2-c2ccc(C(=O)O)cc2)cc1	none
CC1c2ccccc2-n2nncc2CN1C (stereo not given)	none
Cc1cc(Br)c(NC(=O)CN2CC=C(c3ccccc3)CC2)c(Br)c1	none
C#C[C@]1(O)CC[C@H]2[C@@H]3[C@H](O)C[C@H]4C[C@@H](O)CC[C@]4(C)[C@H]3CC[C@@]21C	none
O=C(Cn1c(=S)[nH]c2ccccc2c1=O)N1CCC2(CC1)OCCO2	none
NNC(N)=O	CHRM1 agonist 16
C[N+](C)(C)CCc1ccc(O)cc1	CHRM1 agonist 35
O=C(c1ccccc1)C(CN1CCCC1)c1ccccc1 (stereo not given)	CHRM1 antagonist 51
Oc1cccc(/C=N/NP(=S)(c2ccccc2)c2ccccc2)c1	CHO-K1 Ca antag 25
CCN(CC)S(=O)(=O)c1cc(NC(=O)C(C)N2CC=C(c3ccccc3)CC2)ccc1C (stereo not given)	CHRM1 antagonist 37
CC(C)(C)c1ccc(CSc2cnn(C(C)(C)C)c(=O)c2Cl)cc1	CHO-K1 Ca antag 32, CHO-K1 Ca ag 18
Cc1cccc(NP(=O)(Oc2ccccc2)Oc2ccccc2)c1C	CHRM1 antagonist 30, CHO-K1 Ca ag 17
CCC(c1nnnn1-c1ccc(OC)cc1)N1CCC2(CC1)C(=O)NCN2c1ccccc1 (stereo not given)	none
CC(=O)OC1(c2ccccc2)CCN(C2CCCCC2)CC1C (stereo not given)	CHRM1 antagonist 31
CC(C)N(CCC(C(N)=O)(c1ccccc1)c1ccccn1)C(C)C (stereo not given)	none
CC1(C)CCCN1CCC(C(N)=O)(c1ccccc1)c1ccccc1	CHRM1 antagonist 99
CC1(C)CSC(=NCc2ccccc2)N1	CHO-K1 Ca ag 26
c1ccc(CNC2CN3CCC2CC3)cc1 (stereo not given)	CHRM1 antagonist 59
O=P(Nc1ccccc1)(Oc1ccccc1)Oc1ccccc1	CHRM1 antagonist 37
O=C1NCN(c2ccccc2)C12CCN(C(c1cccc3ccccc13)c1nnnn1C1CCCC1)CC2 (stereo not given)	none
CC(C)(C)C(=O)N1Cc2cc(-c3ccccc3)ccc2-n2nncc2C1	none

High-throughput results deposited in PubChem by The Scripps Research Institute Molecular Screening Center.
